Records with an inconclusive call do not appear. The source made the active and inactive calls. Calls follow the shape of the dose curve; as a rule, active = well fitted curve in the direction sought with a large enough effect in the repeat runs; inconclusive = weak or mixed curves; inactive = no such curve, though single readings can be large; an effect the other way counts as inactive or inconclusive. Positions of bridges follow the written chain, without caps; N, C: chain ends. Non-standard residues stand in square brackets, D forms with d. Residues, ends and D or L forms follow the SMILES beside them. hArg = N=C(N)NCCCC[C@H](N)C(=O)O; Mpa = O=C(O)CCS
Tests used:
[1] = A CellTox Green Cytotoxicity Assay to monitor cytotoxicity in HepG2 cells - 24 hour (AID 1224878); also: nearly all actives have a fitted effect of over 45% in size
Method in brief: (§1)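 Cytotoxicity was tracked as dead-cell DNA fluorescence in HepG2 cells treated with test compounds at 37 C; each time-point value comes from one kinetic series spanning 0, 8, 16, 24, 32 and 40 h.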

[2] = A CellTox Green Cytotoxicity Assay to monitor cytotoxicity in HepG2 cells - 40 hour (AID 1224879); also: nearly all actives have a fitted effect of over 40% in size
Method in brief: as §1

[3] = qHTS RealTime-Glo MT Cell Viability Assay in HEK293 cells - 0 hour (AID 1224880); also: top concentration of the series differs between compounds; nearly all actives have a fitted effect of over 45% in size
Method in brief: (§2)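 Kinetic, non-lysing viability readout. Seed HEK293 (600/well) with reagent, incubate 5 h at 37 C/5% CO2, pin 23 nL compound in DMSO, incubate at 37 C, read luminescence at 0, 8, 16, 24, 32, 40 h.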

[4] = A CellTox Green Cytotoxicity Assay to monitor cytotoxicity in HEK293 cells - 32 hour (AID 1224881); also: nearly all actives have a fitted effect of over 40% in size
Method in brief: (§3)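 Real-time, in one plate: 600 HEK293 cells/well with dead-cell DNA dye, pinned compound after 5 h, 37 C incubation over 40 h; viable cells give no appreciable fluorescence.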

[5] = A CellTox Green Cytotoxicity Assay to monitor cytotoxicity in HepG2 cells - 0 hour (AID 1224882); also: nearly all actives have a fitted effect of over 35% in size
Method in brief: as §1

[6] = A CellTox Green Cytotoxicity Assay to monitor cytotoxicity in HepG2 cells - 32 hour (AID 1224883); also: nearly all actives have a fitted effect of over 50% in size
Method in brief: as §1

[7] = A CellTox Green Cytotoxicity Assay to monitor cytotoxicity in HEK293 cells - 8 hour (AID 1224884); also: nearly all actives have a fitted effect of over 35% in size
Method in brief: as §3

[8] = qHTS RealTime-Glo MT Cell Viability Assay in HepG2 cells - 16 hour (AID 1224885); also: nearly all actives have a fitted effect of over 50% in size
Method in brief: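 qHTS, HepG2, 600 cells/well, RealTime-Glo (NanoLuc + prosubstrate) added with cells; 5 h preincubation; DMSO compound addition; 37 C; luminescence at 0/8/16/24/32/40 h.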

[9] = qHTS RealTime-Glo MT Cell Viability Assay in HEK293 cells - 24 hour (AID 1224886); also: top concentration of the series differs between compounds; nearly all actives have a fitted effect of over 50% in size
Method in brief: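 Assay medium contained NanoLuc luciferase plus cell-permeant prosubstrate, added with HEK293 cells at 600 cells/well. After 5 h at 37 C/5% CO2 compounds were added; plates stayed at 37 C for 40 h with serial luminescence reads.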

[10] = qHTS RealTime-Glo MT Cell Viability Assay in HEK293 cells - 8 hour (AID 1224887); also: top concentration of the series differs between compounds; nearly all actives have a fitted effect of over 50% in size
Method in brief: as §2
% is scaled to controls: 0 for no effect and ±100 for the full control effect.

Cc1c(Cl)cccc1Cl
inactive: Potency [1] | Potency [2] | Potency [3] | Potency [4] | Potency [5] | Potency [6] | Potency [7] | outcome [8] | Potency [9] | Potency [10]

COC(=O)c1ccccc1C(=O)O
inactive: Potency [1] | Potency [2] | Potency [3] | Potency [4] | Potency [5] | Potency [7] | outcome [8] | Potency [9] | Potency [10]

COCCc1ccccn1
inactive: Potency [1] | Potency [2] | Potency [3] | Potency [4] | Potency [5] | Potency [6] | Potency [7] | outcome [8] | Potency [9] | Potency [10]

CC(O)CC(C)O (configuration not stated)
inactive: Potency [1] | Potency [2] | Potency [3] | Potency [4] | Potency [5] | Potency [6] | Potency [7] | outcome [8] | Potency [9] | Potency [10]

COc1cc(OC)nc(O[C@H](C(=O)O)C(OC)(c2ccccc2)c2ccccc2)n1
inactive: Potency [1] | Potency [2] | Potency [3] | Potency [4] | Potency [5] | Potency [7] | outcome [8] | Potency [9] | Potency [10]

CN(C)CCCCl
inactive: Potency [1] | Potency [2] | Potency [3] | Potency [4] | Potency [5] | Potency [7] | outcome [8] | Potency [9] | Potency [10]

CCNC(=O)NCc1cccc(Cl)c1
inactive: Potency [1] | Potency [2] | Potency [3] | Potency [4] | Potency [5] | Potency [6] | Potency [7] | outcome [8] | Potency [9] | Potency [10]

CCCCCCCCCCCCCCCCCC#N
inactive: Potency [1] | Potency [2] | Potency [3] | Potency [4] | Potency [5] | Potency [6] | Potency [7] | outcome [8] | Potency [9] | Potency [10]

COC(=O)c1cccc(Cl)c1
inactive: Potency [1] | Potency [2] | Potency [3] | Potency [4] | Potency [5] | Potency [6] | Potency [7] | outcome [8] | Potency [9] | Potency [10]

NC(=O)[C@@H]1CSSCCC(=O)N[C@@H](CCCCN=C(N)N)C(=O)NCC(=O)N[C@@H](CC(=O)O)C(=O)N[C@@H](Cc2c[nH]c3ccccc23)C(=O)N2CCC[C@H]2C(=O)N1 ([Mpa][hArg]GDWPC-NH2; disulfide 1-7)
inactive: Potency [1] | Potency [2] | Potency [3] | Potency [4] | Potency [5] | Potency [7] | outcome [8] | Potency [9] | Potency [10]

N[C@@H](CSCCCO)C(=O)O
inactive: cytotoxicity [1] -17.7% [at 15.8 µM] | cytotoxicity increase [2] -14.5% [at 15.8 µM] | activity change, negative = cytotoxicity [3] -0.729% [at 15.8 µM] | cytotoxicity increase [4] -0.789% [at 15.8 µM] | cytotoxicity [5] -7.54% [at 15.8 µM] | cytotoxicity increase [6] -15.9% [at 15.8 µM] | cytotoxicity increase [7] -2.04% [at 15.8 µM] | activity change, negative = cytotoxic [8] 0.578% [at 15.8 µM] | activity change, negative = cytotoxicity [9] 2.46% [at 15.8 µM] | activity change, negative = cytotoxicity [10] -0.319% [at 15.8 µM]

OC[C@H]1O[C@@H](O[C@@H]2[C@@H](CO)O[C@](O)(CO)[C@H]2O)[C@H](O)[C@@H](O)[C@H]1O
inactive: Potency [1] | Potency [2] | Potency [3] | Potency [4] | Potency [6] | Potency [7] | outcome [8] | Potency [9] | Potency [10]

O=C1CCCCO1
inactive: Potency [1] | Potency [2] | Potency [3] | Potency [4] | Potency [6] | Potency [7] | outcome [8] | Potency [9] | Potency [10]

CCCCCc1cccc(=O)o1
inactive: Potency [1] | Potency [2] | Potency [3] | Potency [4] | Potency [6] | Potency [7] | outcome [8] | Potency [9] | Potency [10]

COP(=O)(O)OP(=O)(O)OC
inactive: Potency [1] | Potency [2] | Potency [3] | Potency [4] | Potency [5] | Potency [7] | outcome [8] | Potency [9] | Potency [10]

CC(C)Cn1cnc2c1c(=O)n(C)c(=O)n2C
inactive: Potency [1] | Potency [2] | Potency [3] | Potency [4] | Potency [5] | Potency [7] | outcome [8] | Potency [9] | Potency [10]

CO/N=C(/C(=O)N[C@@H]1C(=O)N2C(C(=O)[O-])=C(C[n+]3ccn4ncccc43)CS[C@H]12)c1nsc(N)n1
inactive: Potency [1] | Potency [2] | Potency [3] | Potency [4] | Potency [5] | Potency [7] | outcome [8] | Potency [9] | Potency [10]

O/N=C/C=N/O
inactive: Potency [1] | Potency [2] | Potency [3] | Potency [4] | Potency [6] | Potency [7] | outcome [8] | Potency [9] | Potency [10]

C=CC(=O)OCC1CCCO1 (configuration not stated)
inactive: Potency [1] | Potency [2] | Potency [3] | Potency [4] | Potency [6] | Potency [7] | outcome [8] | Potency [9] | Potency [10]

Cn1c(=O)c2[nH]c(Br)nc2n(C)c1=O
inactive: Potency [1] | Potency [2] | Potency [3] | Potency [4] | Potency [6] | Potency [7] | outcome [8] | Potency [9] | Potency [10]

Source: PubChem BioAssay (Tox21)
